The structures appear in SMILES notation. Results filed as inconclusive are left out. Active and inactive are the calls of the source. Calls follow the shape of the dose curve; as a rule, active = well fitted inhibition curve with a large enough effect; inconclusive = small, poorly fitted or top-dose-only effect; inactive = flat fitted curve, though single readings scatter. Non-standard residues stand in square brackets, D forms with d. Residues, ends and D or L forms follow the SMILES beside them. Dolaproine = CO[C@@H]([C@@H]1CCCN1)[C@@H](C)C(=O)O; Dil = CC[C@H](C)[C@H](NC)[C@@H](CC(=O)O)OC; NMeV = CN[C@H](C(=O)O)C(C)C

The nature of the assay: Identification of antibody-drug conjugate (ADC) payloads which are substrates of ATP-binding cassette drug efflux transporters: ABCB1-HEK293-MDR-19 cell line with tariquidar. Particulars: HEK293 ABCB1 (MDR-19) + tariquidar, CellTiter-Glo viability, 48 h. An excerpt: Antibody-drug conjugates (ADCs) feature an antibody recognizing a specific protein joined to a potent toxic payload. Numerous antibody-drug conjugates have received FDA approval; however, clinical resistance arises. Resistance mechanisms include decreased expression or mutation of the antibody target, impaired payload release, or increased expression of ATP-binding cassette (ABC) efflux transporters associated with multidrug resistance. We therefore sought to characterize the interaction of ABC multidrug transporters with ADC payloads. We performed a high-throughput screen with 27 common ADC payloads using cells lines expressing ABC transporters P-glycoprotein (P-gp, encoded by ABCB1) or ABCG2 (encoded by ABCG2). Confirmatory assays were also performed using cells transfected to express P-gp, ABCG2, or MRP1 (encoded by ABCC1). Several commonly used ADC payloads were substrates of P-gp, including calicheamicin gamma1, monomethyl auristatin E, DM1, and DM4. All the pyrrolobenzodiazepines tested - SJG136, SGD-1882, SG2057, and SG3199 - were substrates of P-gp, ABCG2, and MRP1. […] These findings highlight the risk of transporter-mediated resistance with certain ADC payloads and underscore the importance of selecting payloads that evade ABC transporter recognition in future ADC development.
HEK-293 cells were transfected with empty vector (pcDNA) or vector containing the human ABCB1 (MDR-19), ABCG2 (R-5), or ABCC1 gene (MRP1) and were maintained in EMEM with 2 mg/mL G418 added to maintain transporter expression. The HeLa derivative KB-3-1 and the P-gp overexpressing KB-8-5-11 subline were maintained in DMEM; KB-8-5-11 additionally received 100 ng/mL colchicine. H460 parental cells were obtained from the Division of Cancer Treatment and Diagnosis Tumor Repository, National Cancer Institute at Frederick, MD and were cultured in RPMI. The ABCG2 expressing subline H460 MX20 was generated by selecting H460 cells in 20 nM mitoxantrone. Media in all cases was supplemented with 10% FBS and 1% penicillin-streptomycin. We explored 27 common ADC payloads, in two orthogonal, paired cell line sets-a drug selected and transfected set for each transporter--to identify substrates of the ABC transporters P-gp and ABCG2. Compounds were sourced from Levena Biopharma (San Diego, CA), Selleck Chem (Houston, TX), ChemieTek (Indianapolis, IN), or Microsource Discovery Systems (Gaylordsville, CT). Screening was performed as previously described. Briefly, cells were plated at a density of 500 cells/well in 1536 well plates with compounds added using a 1536-head pin tool (Kalypsys, San Diego CA). Cells were incubated with cytotoxic drugs and processed with CellTiter Glo reagent (Promega, Madison, WI) to determine viability after 48 hours. P-gp substrates were identified by comparing compound activity between paired sets of low-expressing (sensitive) and over-expressing (resistant) cell lines.
As for `CCN[C@H]1CO[C@@H](O[C@H]2[C@H](O[C@H]3C#C/C=C\C#C[C@]4(O)CC(=O)C(NC(=O)OC)=C3/C4=C\CSSSC)O[C@H](C)[C@@H](NO[C@H]3C[C@H](O)[C@H](SC(=O)c4c(C)c(I)c(O[C@@H]5O[C@@H](C)[C@H](O)[C@@H](OC)[C@H]5O)c(OC)c4OC)[C@@H](C)O3)[C@@H]2O)C[C@@H]1OC`, the Potency is 0.1 nM (active).

In the case of `COc1cccc2c1C(=O)c1c(O)c3c(c(O)c1C2=O)C[C@@](O)(C(=O)CO)C[C@@H]3O[C@H]1C[C@H](N)[C@H](O)[C@H](C)O1`, the Potency was 33.4 nM (active).

Turning to `CCN(C(C)=O)[C@H]1CO[C@@H](O[C@H]2[C@H](O[C@H]3C#C/C=C\C#C[C@]4(O)CC(=O)C(NC(=O)OC)=C3/C4=C\CSSSC)O[C@H](C)[C@@H](NO[C@H]3C[C@H](O)[C@H](SC(=O)c4c(C)c(I)c(O[C@@H]5O[C@@H](C)[C@H](O)[C@@H](OC)[C@H]5O)c(OC)c4OC)[C@@H](C)O3)[C@@H]2O)C[C@@H]1OC`, the Potency is 1.2 nM (active).

For the compound `CCc1c2c(nc3ccc(O)cc13)-c1cc3c(c(=O)n1C2)COC(=O)[C@]3(O)CC`, the Potency was 4.2 nM (active). As for `CC(C)(C)OC(=O)Nc1ccc2[nH]c(C(=O)N3C[C@@H](CCl)c4c3cc(O)c3ccccc43)cc2c1`, the figure is 11.8 nM (active); as for `CN(C)CCOc1ccc2[nH]c(C(=O)N3C[C@@H](CCl)c4c3cc(O)c3ccccc43)cc2c1`, 0.5 nM (active). As for `Cc1nc(Nc2ncc(C(=O)Nc3c(C)cccc3Cl)s2)cc(N2CCN(CCO)CC2)n1`, the figure is 13300 nM (active); as for `COc1cc2cc(c1Cl)N(C)C(=O)C[C@H](O)[C@]1(C)O[C@H]1[C@H](C)C1C[C@@](O)(NC(=O)O1)[C@H](OC)/C=C/C=C(\C)C2`, 2650 nM (active). The result for `COC(=O)c1cc2c3c(cc(O)c2[nH]1)N(C(=O)c1cc2cc(OC)c(OC)c(OC)c2[nH]1)CC3CCl` (stereo unspecified) reads 0.7 nM (active).

For the compound `CC[C@H](C)[C@@H]([C@@H](CC(=O)N1CCC[C@H]1[C@H](OC)[C@@H](C)C(=O)N[C@@H](Cc1ccccc1)C(=O)O)OC)N(C)C(=O)[C@@H](NC(=O)[C@@H](NC)C(C)C)C(C)C` (H-[NMeV]V[Dil][Dolaproine]F-OH), the Potency is 529 nM (active).

For `COc1cccc2c1C(=O)c1c(O)c3c(c(O)c1C2=O)C[C@@](O)(C(=O)CO)C[C@@H]3O[C@H]1C[C@H]2[C@H](O[C@@H]3[C@@H](OC)OCCN32)[C@H](C)O1`, the Potency is 0.0265 nM (active).

For the origin of these results see PubChem BioAssay AID2061317 (National Center for Advancing Translational Sciences (NCATS), 2025).
